Usually AC50 stands for the concentration giving half of the maximal activity seen.

Active and inactive are the calls of the source. The calls were made as follows: active = hit-call score of the fitted dose curve at least 0.9, where 1 is the maximum; inactive = score below 0.9.

This passage reports outcome and AC50 results from PubChem BioAssay (EPA / NIEHS).

Read-out in experiment [1]: Human Leukocyte Antigen - DR isotype (HLADR), HLA-DRA (gene 3122)
Kind of experiment: BSK_BE3C_HLADR: BioMAP Diversity Plus: BE3C Assay for Human Leukocyte Antigen - DR isotype (HLADR) Biomarker Activity (AID 2283032). To be noted: primary human bronchial epithelial cells; actives raise or lower the signal. Summed up:
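Primary human bronchial epithelial cells (BE3C); 24 h chemical exposure; HLA-DR by ELISA; bidirectional curve fit vs DMSO baseline.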

Read-out in experiment [2]: Vascular cell adhesion molecule 1 (VCAM1), VCAM1 (gene 7412)
Kind of experiment: BSK_4H_VCAM1: BioMAP Diversity Plus: 4H Assay for Vascular cell adhesion molecule 1 (VCAM1) Biomarker Activity (AID 2283033).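 As to outcome: cell-surface VCAM-1 protein measured by ELISA.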 To be noted: primary human endothelial cells (HUVEC); actives raise or lower the signal. The gist of the method:
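HUVEC, 24 h post-dose; VCAM-1 by ELISA. Bidirectional curve fit vs DMSO baseline. Parallel SRB total-protein stain (0.1% SRB after 10% TCA fixation, 560 nm) for cytotoxicity.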

Read-out in experiment [3]: Interferon-gamma inducible Protein 10 (IP10), CXCL10 (gene 3627)
The experiment is described as follows: BSK_BE3C_IP10: BioMAP Diversity Plus: BE3C Assay for Interferon-gamma inducible Protein 10 (IP10) Biomarker Activity (AID 2283034). To be noted: primary human bronchial epithelial cells; actives raise or lower the signal. The gist of the method:
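ELISA readout of IP-10 in BE3C system: primary human bronchial epithelial cells, 24 h post-dosing; bidirectional curve fit vs DMSO baseline.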

Read-out in experiment [4]: Monokine induced gamma interferon (MIG), CXCL9 (gene 4283)
The experiment is described as follows: BSK_BE3C_MIG: BioMAP Diversity Plus: BE3C Assay for Monokine induced gamma interferon (MIG) Biomarker Activity (AID 2283035).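 As to outcome: MIG protein measured by ELISA in BE3C cultures after 24 h of dosing.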 To be noted: primary human bronchial epithelial cells; actives raise or lower the signal. Summed up: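 Dose cells (human primary bronchial epithelial), incubate 24 h, quantify MIG by ELISA, then fit concentration–response in both directions relative to DMSO control.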

Read-out in experiment [5]: Transforming growth factor beta 1 (TGFb1), TGFB1 (gene 7040)
Kind of experiment: BSK_BE3C_TGFb1: BioMAP Diversity Plus: BE3C Assay for Transforming growth factor beta 1 (TGFb1) Biomarker Activity (AID 2283036;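 as to outcome: TGF-b1 protein level measured by ELISA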). To be noted: primary human bronchial epithelial cells; actives raise or lower the signal. The gist of the method: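 Read-out: ELISA for TGF-b1 in primary human bronchial epithelial cultures, 24 h post-dose. Bidirectional curve fitting vs DMSO control; gain or loss of signal both scored.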

Read-out in experiment [6]: Plasminogen activator inhibitor-1 (PAI1), SERPINE1 (gene 5054)
Kind of experiment: BSK_BE3C_PAI1: BioMAP Diversity Plus: BE3C Assay for Plasminogen activator inhibitor-1 (PAI1) Biomarker Activity (AID 2283037). To be noted: primary human bronchial epithelial cells; actives raise or lower the signal. Summed up: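 ELISA read-out of PAI-1 from human bronchial epithelial primary cells, 24 h post-dosing; bidirectional curve fit vs DMSO baseline, gain or loss of signal scored.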

Read-out in experiment [7]: urokinase plasminogen activator (uPA), PLAU (gene 5328)
Kind of experiment: BSK_BE3C_uPA: BioMAP Diversity Plus: BE3C Assay for urokinase plasminogen activator (uPA) Biomarker Activity (AID 2283038).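 As to outcome: uPA protein level quantified by ELISA in cell cultures; uPA read one day after compound addition.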 To be noted: primary human bronchial epithelial cells; actives raise or lower the signal. Summed up: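 Bronchial epithelial cells (human, primary); chemical 24 h; uPA by ELISA; bidirectional fit vs DMSO. SRB (0.1%, after 10% TCA fixation, 560 nm) in parallel cultures for cytotoxicity.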

Read-out in experiment [8]: Urokinase-type plasminogen activator receptor (uPAR), PLAUR (gene 5329)
Kind of experiment: BSK_BE3C_uPAR: BioMAP Diversity Plus: BE3C Assay for Urokinase-type plasminogen activator receptor (uPAR) Biomarker Activity (AID 2283039).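 As to outcome: uPAR protein level measured by ELISA on the cells; cells exposed to compound for one day before measurement.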 Particulars: primary human bronchial epithelial cells; actives raise or lower the signal. Summed up: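 ELISA readout of uPAR on human lung primary bronchial epithelial cells, 24 h post-dosing. Bidirectional curve fit relative to DMSO vehicle baseline; gain or loss of signal both scored.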

Read-out in experiment [9]: Interleukin-6 (IL6), IL6 (gene 3569)
The experiment is described as follows: BSK_CASM3C_IL6: BioMAP Diversity Plus: CASM3C Assay for Interleukin-6 (IL6) Biomarker Activity for (AID 2283040). Particulars: primary human coronary artery smooth muscle cells; actives raise or lower the signal.

Read-out in experiment [10]: Tissue plasminogen activator (tPA), PLAT (gene 5327)
The experiment is described as follows: BSK_BE3C_tPA: BioMAP Diversity Plus: BE3C Assay for Tissue plasminogen activator (tPA) Biomarker Activity (AID 2283041).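 As to outcome: tPA level quantified by ELISA one day after compound addition.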 To be noted: primary human bronchial epithelial cells; actives raise or lower the signal. The gist of the method: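 ELISA read-out of tPA on human primary bronchial epithelial cells, 24 h post-dosing; bidirectional fit vs DMSO negative control/baseline.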

With `Cc1cc(SC2=C(O)C[C@@](CCc3ccc(N)cc3)(C(C)C)OC2=O)c(C(C)(C)C)cc1CO`, the result in experiment [1], in [2], in [3], in experiment [4], in [5] and in [6] was inactive. Also, the result in experiment [7], in experiment [8], in experiment [9] and in experiment [10] was inactive.
In the case of `Cc1ccc(-c2cc(C(F)(F)F)nn2-c2ccc(S(N)(=O)=O)cc2)cc1`, the AC50 is 33.4 µM (active) in [1]; 32.7 µM (active) in experiment [2]; 30.6 µM (active) in experiment [3]; 39.1 µM (active) in [4]; 20 µM (active) in experiment [5]; 36.6 µM (active) in [6]. The AC50 is 35.9 µM (active) in experiment [7], 31.6 µM (active) in [8], 32.9 µM (active) in experiment [9] and 18.6 µM (active) in experiment [10].
Consider `C#CC(O)C(CC)CCCC` (stereo not drawn), for which the result in experiment [1], in experiment [2], in experiment [3], in experiment [4], in [5] and in [6] was inactive. The outcome in experiment [7], in experiment [8], in experiment [9] and in [10] was inactive.
For the molecule `CCCC(=O)O`, the result in experiment [1], in experiment [2], in experiment [3], in experiment [4], in experiment [5] and in experiment [6] was inactive. The result in experiment [7], in experiment [8], in experiment [9] and in experiment [10] was inactive.
As for `CC(C)COC(=O)CCCCC(=O)OCC(C)C`, the outcome in [1], in [2], in [3], in [4], in [5] and in [6] was inactive. The result in experiment [7], in [8], in experiment [9] and in experiment [10] was inactive.
On to `COc1ccc(OC(F)(F)F)cc1CN[C@H]1CCCN[C@H]1c1ccccc1`, for which the result in [1], in experiment [2], in experiment [3], in experiment [4], in experiment [5] and in experiment [6] was inactive. The result in experiment [8], in experiment [9] and in experiment [10] was inactive. Further, the half-maximal activity concentration (AC50) in experiment [7] is 20 µM (active).
`CSc1ccc(Oc2ccc(S(N)(=O)=O)cc2CN(C)C)cc1C`: the result in [1], in experiment [2], in experiment [3], in experiment [4], in experiment [5] and in [6] was inactive. Further, the outcome in experiment [7], in experiment [8], in [9] and in [10] was inactive.
As to `CO[C@@H]1COCC[C@@H]1N[C@@H]1CC[C@@](C(=O)N2CCc3ncc(C(F)(F)F)cc3C2)(C(C)C)C1`, the result in [1], in [2], in experiment [3], in experiment [4], in [5] and in experiment [6] was inactive. Besides, the result in [7], in [8], in experiment [9] and in experiment [10] was inactive.
As to `O=C1CCCCC1`, the result in experiment [1], in experiment [2], in [3], in [4], in [5] and in experiment [6] was inactive. In addition, the result in experiment [7], in experiment [8], in experiment [9] and in experiment [10] was inactive.
As to `O=[Si]=O`, the result in experiment [1], in experiment [2], in experiment [3], in experiment [4], in experiment [5] and in experiment [6] was inactive. Besides, the outcome in [7], in experiment [8], in experiment [9] and in experiment [10] was inactive.
`O=C1OC(c2ccc(O)cc2)(c2ccc(O)cc2)c2ccccc21`: the figures for the half-maximal activity concentration (AC50) in experiment [1], in experiment [2] and in experiment [4] were 0.379 µM (active), 30.8 µM (active) and 7.79 µM (active), respectively. Besides, the result in experiment [5], in experiment [6], in experiment [7], in [8], in experiment [9] and in experiment [10] was inactive.
As for `Nc1nc(=S)c2[nH]cnc2[nH]1`, the outcome in experiment [1], in experiment [3], in experiment [4], in experiment [5], in [6] and in experiment [7] was inactive. In addition, the result in [8], in experiment [9] and in [10] was inactive.
As to `S=c1[nH]c2ccccc2s1`, the result in experiment [1], in experiment [2], in [3], in experiment [4], in experiment [5] and in experiment [6] was inactive. The outcome in experiment [7], in [8], in experiment [9] and in [10] was inactive.
Take `O=Cc1ccccc1C=O`: the outcome in experiment [1], in experiment [2], in experiment [3], in experiment [4], in [5] and in experiment [6] was inactive. The outcome in experiment [7], in experiment [8] and in [10] was inactive.
Take `COC(=O)[C@H]1[C@H]2C[C@@H]3c4[nH]c5cc(OC)ccc5c4CCN3C[C@H]2C[C@@H](OC(=O)c2cc(OC)c(OC)c(OC)c2)[C@@H]1OC`: the result in experiment [1], in [4], in [6], in experiment [8], in [9] and in experiment [10] was inactive. Besides, the AC50 in experiment [2] is 8.36 µM (active).
For the molecule `Cn1cnc2c1c(=O)[nH]c(=O)n2C`, the outcome in experiment [1], in experiment [2], in experiment [3], in experiment [4], in experiment [5] and in experiment [6] was inactive. For the same molecule, the outcome in experiment [7], in experiment [8], in experiment [9] and in experiment [10] was inactive.
As for `Cc1cc(Cc2ccc(N)c(C)c2)ccc1N`, the result in experiment [1], in experiment [2], in experiment [3], in experiment [4], in experiment [5] and in [6] was inactive. In addition, the outcome in [7], in experiment [8], in [9] and in experiment [10] was inactive.
On to `CN(C)CCCN1c2ccccc2Sc2ccc(Cl)cc21`, for which the AC50 in [2] is 17.8 µM (active); in experiment [3], 30.5 µM (active); in experiment [4], 38.4 µM (active); in [5], 32.1 µM (active); in experiment [6] it was 31.9 µM (active); in experiment [7], 36.4 µM (active). The AC50 in [8] was 29.4 µM (active); in experiment [10], 32.1 µM (active). In addition, the outcome in experiment [9] was inactive.
Turning to `CCCCC(CC)COC(=O)CCCCCCCC(=O)OCC(CC)CCCC` (stereo not drawn), the result in experiment [1], in experiment [2], in experiment [3], in [4], in [5] and in experiment [6] was inactive. The outcome in [7], in experiment [8], in [9] and in [10] was inactive.
Take `CCc1cc(C2=C(C(=O)O)N(c3ccccc3C(F)(F)F)S(=O)(=O)c3ccccc32)cc2c1OCO2`: the outcome in experiment [1], in experiment [2], in [3], in experiment [4], in [5] and in [6] was inactive. In addition, the outcome in [7], in experiment [8], in [9] and in experiment [10] was inactive.
Regarding `OCC(CO)n1cnc(-c2ccc(F)cc2)c1-c1ccnc(Oc2ccccc2)n1`, the result in experiment [1], in experiment [2], in experiment [3], in experiment [4], in experiment [5] and in experiment [8] was inactive. Also, the result in experiment [10] was inactive. Moreover, the AC50 in experiment [6] was 1.29 µM (active); in experiment [7], 3.97 µM (active); in experiment [9], 0.654 µM (active).
As for `CC(C)(C)c1ccccc1`, the outcome in [1], in [2], in experiment [3], in [4], in [5] and in [6] was inactive. Moreover, the outcome in experiment [7], in [8], in experiment [9] and in experiment [10] was inactive.
Take `Cc1ccc(C(C)(C)C)c(O)c1`: the result in experiment [1], in experiment [2], in experiment [3], in experiment [4], in experiment [5] and in experiment [6] was inactive. The outcome in experiment [7], in experiment [8], in experiment [9] and in experiment [10] was inactive.
